{
  "source": "PubChem BioAssay AID463173",
  "about": "(ICCB-Longwood Screening Facility, Harvard Medical School, 2010)",
  "note": "Hit rate of the full screen: of about 52,000 compounds, about 4,300 (8.3%) were called active. Shown is part of a subset that was picked to be rich in actives. A number with no mark means an inactive call. Cut-off read from the data, not from the text of the source: active = survival mostly below about 52% (no sharp cut-off); inactive = mostly above about 56%.",
  "data": [
    {"tested_on": "DeltatarO mutant", "test": "S. aureus survival, RN4220 and DeltatarO strains – OD600, teichoic acid synthesis inhibitors, primary screen (AID 463173)", "details": "S. aureus RN4220 wild type/DeltatarO growth, OD600, 18 h, hits give low values, screened at 18.75 µg/mL (by protocol)", "values": [
      {"molecule": "COc1ccc(OCC(=O)Nc2ccc(-c3nc4cc(C)cc(C)c4o3)cc2)cc1", "survival": "75%"},
      {"molecule": "COc1ccc(OC)c(NC(=O)C(C)n2c(=O)cc(C)c3c(C)nn(-c4ccccc4)c32)c1", "note": "(stereo not drawn)", "survival": "94%"},
      {"molecule": "O=S(=O)(NCCc1ccc(Cl)cc1)c1ccc(N2CCCCS2(=O)=O)cc1", "survival": "93%"},
      {"molecule": "COc1cccc(-c2cnc(NCc3ccccc3Cl)n2C)c1", "survival": "51%"},
      {"molecule": "CCc1ccccc1N(CC(=O)N1CCc2ccccc2C1)S(C)(=O)=O", "survival": "96%"},
      {"molecule": "O=C(c1ccc(F)cc1)C1CCN(S(=O)(=O)c2ccc(F)cc2)CC1", "survival": "95%"},
      {"molecule": "O=C1C2(Cc3ccccc3)CN3CN(C2)CC1(Cc1ccccc1)C3", "survival": "75%"},
      {"molecule": "CC(=O)c1nnn(-c2ccc(C)cc2Cl)c1C", "survival": "65%"},
      {"molecule": "CCOc1cc(S(=O)(=O)N(C)C2CCCCC2)c(OCC)cc1-n1cnnn1", "survival": "99%"},
      {"molecule": "COc1ccc(C(=O)OCc2cc(=O)n3nc(C4CC4)sc3n2)cc1OC", "survival": "91%"},
      {"molecule": "COc1ccc(Cn2nnnc2C(C(C)C)N2CCc3ccccc32)cc1", "note": "(stereo not drawn)", "survival": "82%"},
      {"molecule": "O=C1CN=C(Nc2ccccc2Cl)N1Cc1ccccc1", "survival": "110%"},
      {"molecule": "Cc1cc(NC(=O)CCCn2c(C)c3cnn(-c4ccccc4)c(=O)c3c2C)ccc1Br", "survival": "71%"},
      {"molecule": "Cc1cc(C)cc(NC(=O)C(=O)NCC(c2cccnc2)N2CCc3ccccc32)c1", "note": "(stereo not drawn)", "survival": "43% (active)"},
      {"molecule": "Cc1nc2c3cccnc3nn2c(C)c1CCC(=O)NCc1ccccc1", "survival": "110%"},
      {"molecule": "CCOC(=O)c1c(S(=O)(=O)NCC(=O)Nc2ccc(C)c(Cl)c2)c(C)n(C)c1C", "survival": "61%"},
      {"molecule": "COCCN(CCOC)C(=O)c1cc2c(=O)n3ccccc3nc2n1C", "survival": "51%"},
      {"molecule": "Cc1cc2nc(-c3ccc(OCc4ccccc4Cl)cc3)cc(C(F)(F)F)n2n1", "survival": "25% (active)"},
      {"molecule": "COc1cccc(NC(=O)c2cnc(SCC(=O)N3CCOCC3)n(C)c2=O)c1", "survival": "120%"},
      {"molecule": "COc1cc(Cl)c(C)cc1NC(=O)c1cnc(N2CCOCC2)c2ccccc12", "survival": "71%"},
      {"molecule": "CCc1cccc(NC(=O)C2CCC(CNS(=O)(=O)c3ccc(Br)s3)CC2)c1", "note": "(stereo not drawn)", "survival": "79%"},
      {"molecule": "O=C(Nc1cc2c(s1)CCCC2)c1ccccc1", "survival": "46% (active)"},
      {"molecule": "Cc1ccc(-n2ncc(C(=O)NCCCN3CCN(C)CC3)c2C2CCN(C(=O)OC(C)(C)C)CC2)c(C)c1", "survival": "105%"}
    ]}
  ]
}
